# Screening data: PubChem BioAssay, Broad Institute
# Tgondii IFNg = T. gondii growth inhibition with IFN-gamma, primary screen, cell-based; Toxoplasma gondii growth in IFN-gamma-treated host cells; active compounds read low; activity change, negative = inhibition, % (test concentration not listed); actives 3.8% (n = 69,000); AID 1259416, 2018; in the data active means activity change below about -70%, passing the limit was not always enough;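 further: host cells are HeLa cells infected with Toxoplasma gondii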
# Active calls of the source: *; i = inactive; ! = not confirmed by another sample. The sample as a whole holds a higher share of hits than the screen did.
SMILES,Tgondii IFNg
O=S(=O)(c1ccccc1)N1CCN(Cc2ccc(-c3ccn[nH]3)s2)CC1,13.4
O=S(=O)(NCc1ccccc1)Nc1ccc(-n2cncn2)cc1,1.1
O=C1NN=CC1CCCNC(=S)Nc1cccc(C(F)(F)F)c1 (configuration not stated),13.5
Cc1cccc(C(=O)Nc2ccc(-c3nc(Cn4nc(C)c(C)c4C)c(C)o3)cc2)c1,-90.6*
CCCCCCCCCCCCCCCCn1cc[n+](Cc2ccccc2)c1C,-79.0*
CC(=O)Oc1ccc2c(c1)CCC1C2=CCC2(C)C(OC(C)=O)CCC12 (configuration not stated),-92.4*
Cc1oc(-c2ccccc2)nc1CN1C(=O)C(O)(c2ccccc2)c2ccccc21 (configuration not stated),-35.6
O=c1n(Cn2nnc3ccccc32)nc(C(F)(F)F)c2cccn12,70.3
Cc1cc2c(cc1-c1nccn1-c1ccc3cn[nH]c3c1)OCO2,-81.1*
Cc1nc(-c2cccc(F)c2)sc1CCNC(=O)C(=O)Nc1ccc2c(c1)OCCO2,-33.6
Cc1cccc(NC(=O)C(=O)NCCc2sc(-c3ccccc3)nc2C)c1,-35.9
CCCC#Cc1ccc2c(c1)O[C@@H](CN(C)Cc1ccccn1)[C@@H](C)CN([C@H](C)CO)S2(=O)=O,-29.5
CCn1cc(C(CNC(=O)Nc2ccc(OC)cc2OC)c2cccnc2)c2ccccc21 (configuration not stated),i
FC(F)(F)C1CN(c2cc(-c3ccccc3)nc3ccccc23)CCO1 (configuration not stated),-23.6
O=C(Cc1ccc(F)cc1)Nc1ccc(-c2nc(-c3ccccc3)co2)cc1,-5.2
CCn1cc(-c2c(-c3ccccc3)ncn2CC(C)Oc2cccnc2)cn1 (configuration not stated),-14.9
O=C(Cc1c(F)cccc1Cl)NC(=O)NCCc1c(F)cccc1Cl,-82.9*
COc1ccc(C)cc1NC(=O)CN1C(=O)CCc2cc(S(=O)(=O)N3CCCCC3C)ccc21 (configuration not stated),-1.8
COc1ccccc1N1CCN(C(=O)c2cc(C(C)(C)C)oc2C)CC1,-108.2*
CCN1C(=O)N(Cc2cccc(OC)c2)C(=O)C12CCN(Cc1nc3ccccc3nc1C)CC2,9.0
COC1C=COC2(C)Oc3c(C)c(O)c4c(c3C2=O)C2(C=C(NC(=O)/C(C)=C\C=C/C(C)C(O)C(C)C(O)C(C)C(OC(C)=O)C1C)C4=O)OCC(=O)O2 (configuration not stated),13.7
COc1ccc(-c2nc(NCc3ccc4c(c3)OCO4)c3ccccc3n2)cc1,-43.0
COc1nccnc1-c1ccc(C)c2ncccc12,-37.8
CC(=O)N1CCC(C(=O)NCc2ccccc2)(N(C(=O)c2ccc(Br)cc2)c2ccc(C)cc2)CC1,62.7
COc1ccc(S(=O)(=O)Nc2nnc(CC(C)C)s2)cc1,7.0
SMILES,Tgondii IFNg
COc1ccc(-c2noc(-c3c(O)c4ccccc4[nH]c3=O)n2)cc1F,85.5
COc1ccc(NC(=O)c2c(NS(=O)(=O)c3ccc(C)cc3)csc2C)cc1,14.5
CC(C)c1cc(C(=O)NCc2nc(-c3ccccc3)no2)n(C)n1,-100.0*
Cc1cccc(NC(=O)N2CCC3(CC2)Nc2ccccc2-n2cccc23)c1C,353.8
CCc1ccccc1NC(=O)N1CCc2nc(-c3ccc(OC)c(OC)c3)sc2C1,45.6
Cc1cccc(Nc2nc(C(=O)Nc3ccccc3Br)nc3ccccc23)c1,35.9
CCC/C=C/c1cccc(-n2cnnc2)c1,-32.3
Cc1nn(-c2ccc(F)cc2)c(C)c1C(=O)N1CCC2(CN(C)C(=O)O2)C1 (configuration not stated),6.2
COc1ccc2c(c1)OCC(Cc1ccc(O)c(OC)c1)C2=O (configuration not stated),1.8
O=C(Cn1c(=O)c(S(=O)(=O)c2ccccc2)cc2ccccc21)NCc1ccccc1Cl,-13.2
CCOc1cc(CCC(=O)Nc2ccc3[nH]c4c(c3c2)CCCC4)on1,0.4
Cc1ccc(-n2ncc3c(-n4nc(C)cc4NC(=O)C4CCCC4)ncnc32)c(C)c1,-105.9*
CC(C)N1CCC2(CC1)CN(C(=O)C1CC1)Cc1ccccc12,-48.6
COc1ccc(CN2C[C@H]3CN(c4ccc(C#N)cn4)C[C@H]3C2=O)cc1,5.3
Cc1cnc(N2CC[C@@H]3[C@H]2CCN3c2nncs2)nc1,186.2
COc1cc(CNc2ccc3[nH]c(=O)[nH]c3c2)ccc1OCc1ccccc1,162.5
O=C1CC(Cn2cnc(-c3ccccc3)c2C2CC2)CN1C1CCCC1 (configuration not stated),-62.6
COc1ccc(C(=O)NC2CCCc3c2cnn3Cc2ccccc2Cl)cc1 (configuration not stated),-80.2*
O=C(CSCCS(=O)(=O)c1ccc(Cl)cc1)Nc1ccc(F)c(Cl)c1,-56.0
CC(C)c1cc(C(=O)N2CCCC(CCc3ccc(F)cc3)C2)on1 (configuration not stated),-28.5
O=C(CSc1nc2ccccc2o1)Nc1nnc(SCc2ccccc2)s1,48.2
CC(c1ccccc1)n1c(SCC(=O)c2csc3ccccc23)n[nH]c1=O (configuration not stated),-79.2*
COc1ccc(-c2nc(Cc3noc(-c4ccccc4)n3)c(C)o2)cc1,-21.5
Cc1cccc(C)c1NC(=O)c1ccccc1NC(=O)CN(C)Cc1ccccn1,59.1
CCOC(=O)C1CCCN(C(=O)c2ccc(-c3nc(CN4CCc5ccccc54)c(C)o3)cc2)C1 (configuration not stated),56.0
SMILES,Tgondii IFNg
Cn1cc(CN2C[C@H]3COC[C@@]3(COc3ccc(C#N)cn3)C2)cn1,3.0
COc1cc2ncc(-c3ccccc3)nc2cc1OC,-84.7*
Cc1cccc2c1C(NC(=O)c1cccc3ccnn13)C(=O)N2 (configuration not stated),57.9
O=C(c1cccc(Cl)c1)N1CCN2C[C@H](OCC3CC3)C[C@@H]2C1,0.8
O=C(Nc1ccccc1)Nc1ccc(-n2ccc(C(F)(F)F)n2)cc1,-80.9*
COc1ccccc1C1(CC(=O)N2CCC(Oc3cccc(F)c3)CC2)CC(=O)N(C)C1=O (configuration not stated),5.5
CC(C)n1c(CN2CCC(C3(C)NC(=O)NC3=O)CC2)nc2ccccc21 (configuration not stated),8.1
O=C1CCCN1Cc1ccccc1Cn1cc(C2CC=CCC2)nn1 (configuration not stated),0.8
CN1CC[C@@H](c2c(O)cc(O)c3c(=O)cc(-c4ccccc4Cl)oc23)[C@@H]1CO,-74.3*
O=C(c1cc(COc2cccc(F)c2)[nH]n1)N1CCOCC1CO (configuration not stated),12.2
Cc1nc(CCC(=O)N2CCC(=O)N(CC3CC3)C(C(C)C)C2)n[nH]1 (configuration not stated),9.1
CCN1c2ccc(C)cc2C(=O)NC12CCN(C(=O)c1ccc(C(F)(F)F)cc1)CC2,-16.9
CSc1nsc(SCc2nc3ccccc3c(=O)[nH]2)n1,-15.3
FC(F)(F)c1ccc(-c2noc(/C=C/c3ccccc3)n2)cc1,81.3
CCOC(=O)c1nn(CCc2ccc(OC)cc2)c2c1CN(C(=O)c1snnc1C)CC2,0.4
CC(Oc1ccccc1-c1ccc(-c2ccn[nH]2)cc1)C(N)=O (configuration not stated),13.0
CS(=O)(=O)N1CCCC12CCCN(c1cnccn1)C2 (configuration not stated),88.3
Cc1cccc(-n2ncc3c(NCc4cccc(Cl)c4)ncnc32)c1,-32.6
O=C(Nc1ccc2c(c1)CN(Cc1ccccc1)C2)c1cnc(N2CCOCC2)nc1,-95.5*
O=C(CN1C(=O)C2C3CCC(C3)C2C1=O)Nc1nnc(CC(=O)N2CCOCC2)s1 (configuration not stated),9.6
Cc1ccc(CNC(=O)Cn2ncc3c(N4CCN(c5ccccn5)CC4)ncnc32)cc1C,134.1
